Inconclusive results are not listed. Where a call stands in place of a potency, no number is given. Calls of active or inactive are those of the source. Calls follow the shape of the dose curve; as a rule, active = well fitted curve in the direction sought with a large enough effect; inconclusive = small, poorly fitted or top-dose-only effect, or another doubt; inactive = no such curve, though single readings can be large; an effect the other way counts as inactive or inconclusive.
Experiments:
[1] = qHTS to identify inhibitors of the type 1 interferon - major histocompatibility complex class I in skeletal muscle: primary screen against the NCATS Pharmaceutical Collection (AID 1347407);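 also: luminescence of HiBiT knocked into endogenous HLA-B as interferon-induced MHC class I level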
Procedure, shortened: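 Cells were seeded with 4 ng/ml IFN-beta, incubated 1 h, then dosed with compounds over eight 1:5 steps up to 46 uM final. After 24 h at 37 C, HiBiT lytic reagent was added and luminescence read after 10 min lysis in the dark.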

[2] = biological target: Protein phosphatase 1D (Homo sapiens) (UniProt O15297); assay: RapidFire Mass Spectrometry qHTS Assay for Modulators of WT P53-Induced Phosphatase 1 (WIP1) (AID 1347424);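 also: amount of dephosphorylated VEPPL-S-QETFS peptide product formed by WIP1; series mostly up to about 63 µM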
Protein phosphatase 1D (Homo sapiens), sequence (O15297 whole entry, looked up): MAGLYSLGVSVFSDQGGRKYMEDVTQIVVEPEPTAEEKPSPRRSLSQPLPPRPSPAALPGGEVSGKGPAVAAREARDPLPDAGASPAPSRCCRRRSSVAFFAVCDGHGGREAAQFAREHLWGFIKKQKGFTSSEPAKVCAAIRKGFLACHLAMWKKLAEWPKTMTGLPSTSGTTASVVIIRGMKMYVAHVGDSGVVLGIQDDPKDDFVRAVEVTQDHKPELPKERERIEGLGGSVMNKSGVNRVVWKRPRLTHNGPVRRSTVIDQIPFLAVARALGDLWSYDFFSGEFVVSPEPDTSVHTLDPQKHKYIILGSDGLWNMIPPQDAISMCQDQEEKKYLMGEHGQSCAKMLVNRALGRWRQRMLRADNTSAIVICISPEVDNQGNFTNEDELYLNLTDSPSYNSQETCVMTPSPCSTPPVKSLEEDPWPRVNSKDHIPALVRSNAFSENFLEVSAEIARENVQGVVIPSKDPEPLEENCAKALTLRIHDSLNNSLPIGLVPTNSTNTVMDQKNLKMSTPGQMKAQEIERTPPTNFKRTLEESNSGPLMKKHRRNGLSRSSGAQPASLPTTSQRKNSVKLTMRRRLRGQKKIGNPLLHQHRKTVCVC
Procedure, shortened: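 RapidFire mass spectrometry measured dephosphorylated peptide after 5 min room-temperature reaction of 2 uM VEPPL-pS-QETFS with 10 nM WIP1 (50 mM Tris-HCl pH 7.5, 30 mM MgCl2, 0.1 mM EGTA, BSA), following 1 hr compound preincubation; 1 uM isotope-labelled product standard.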

[3] = biological target: Protein phosphatase 1D (Homo sapiens) (UniProt O15297); assay: Rhodamine-PBP qHTS Assay for Modulators of WT P53-Induced Phosphatase 1 (WIP1) (AID 1347425)
Procedure, shortened: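 WIP1 (5 nM final) was preincubated with compound for 1 hour at room temperature. It then dephosphorylated 10 uM VEPPL-pS-QETFS peptide in Tris-HCl pH 7.5 with 30 mM MgCl2. Released Pi was detected by 10 uM Rh-PBP fluorescence (ex 525/em 598 nm) read at 1-min intervals for 11 min, as delta f1 - f0.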

[4] = qHTS to identify inhibitors of the type 1 interferon - major histocompatibility complex class I in skeletal muscle: primary screen against the NCATS Mechanism Interrogation Plate v5.0 (MIPE) Libary (AID 1347411); also: nearly all actives have a fitted effect of over 65% in size
Procedure, shortened: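 IFN-beta-driven (4 ng/ml) HLA-B-HiBit expression in CRISPR-tagged C25cl48 myoblasts; compounds 11-pt, 1:3, max 46 uM, 24 hr exposure; lytic NanoLuc complementation luminescence.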

[5] = qHTS for inhibitors of adenylyl cyclases using a fission yeast platform: a pilot screen against the NCATS LOPAC library (AID 1347410)
Procedure, shortened: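 Growth medium went into the plates first, then compounds were pinned (final up to 57 µM), then CHP2027 yeast were added. Plates were incubated overnight (18 h) at 30C in the dark, and GFP was measured by laser scanning cytometry.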

Row | Structure (SMILES) | outcome [1] | Potency [2] | outcome [3] | Potency [4] | outcome [5]
1 | COCCOCCO | inactive | inactive | inactive | – | –
2 | Nc1c(Cl)c(Cl)c(Cl)c(Cl)c1Cl | inactive | inactive | inactive | – | –
3 | CCCCOC(=O)c1ccccc1C(=O)OCc1ccccc1 | inactive | inactive | inactive | – | –
4 | C=CCC1=C(C)C(OC(=O)C2C(C=C(C)C)C2(C)C)CC1=O (stereo not given) | inactive | inactive | inactive | – | –
5 | CC1(N2CCC(n3c([C@@H]4CCCNC4)nc4ccccc43)CC2)CCCCCCC1 | – | – | – | inactive | –
6 | c1cc2ccc3cccc4ccc(c1)c2c34 | inactive | inactive | inactive | – | –
7 | C1CCC(NC2CCCCC2)CC1 | inactive | inactive | inactive | – | –
8 | O=[N+]([O-])/N=C1\NCCN1Cc1ccc(Cl)nc1 | inactive | inactive | inactive | – | –
9 | Cc1nccc2c1[nH]c1ccccc12 | – | – | – | – | inactive
10 | c1ccc(CCCN2CCN(CCOC(c3ccccc3)c3ccccc3)CC2)cc1 | – | – | – | – | inactive
11 | O=[N+]([O-])c1cc([N+](=O)[O-])c2ccccc2c1 | inactive | inactive | inactive | – | –
12 | CCCCC(CC)COC(=O)c1ccccc1C(=O)OCC(CC)CCCC (stereo not given) | inactive | inactive | inactive | – | –

— PubChem BioAssay (NCATS)
